The values that follow come from PubChem BioAssay (Tox21).

Experiment [1] addresses Retinoic acid receptor RXR-alpha (Homo sapiens) (UniProt P19793). Briefly: qHTS assay to identify small molecule agonists of the RXR signaling pathway (AID 1159527; calls by dose curve; further: nearly all actives have a fitted effect of over 35% in size). The essentials:
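Compounds in DMSO were added to RXR-alpha-UAS-bla HEK 293T cells kept in 2% charcoal-stripped serum, and incubated 16 hr at 37 C with 5% CO2. Reporter signal came from a 2 hr B/G FRET substrate step.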

Experiment [2] can be described thus: qHTS assay to identify small molecule agonists of the RXR signaling pathway - cell viability counter screen (AID 1159529).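 Further: HEK 293T cells carrying an RXR-alpha UAS beta-lactamase reporter; nearly all actives have a fitted effect of over 50% in size.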 The procedure, abridged: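 Counter screen: CellTiter-Glo luminescence. Cells: RXR-alpha-UAS-bla HEK 293T. Medium: 2% charcoal-stripped FBS. Treatment: 16 h, 37 C. Reagent incubation: 30 min, RT.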
On the technique in general: qHTS replaces the single test concentration by a dilution series.

The nature of experiment [3]: qHTS assay to identify small molecule antagonists of the retinoid acid receptor (RAR) signaling pathway - cell viability counter screen (AID 1159551). Further: nearly all actives have a fitted effect of over 35% in size. The essentials:
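C3RL4 cells were seeded overnight at 37 C, then treated with compounds plus 1 uM (final) retinol for 6 h at 37 C. Viability was read as ATP by CellTiter-Glo luminescence after 30 min at room temperature.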

The nature of experiment [4]: qHTS assay to identify small molecule antagonists of the retinoic acid receptor (RAR) signaling pathway (AID 1159552; further: nearly all actives have a fitted effect of over 50% in size). The essentials: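 Antagonism of retinol-induced RARE reporter activity was measured in C3RL4 cells. Exposure to compounds and 1 uM final retinol lasted 6 hr at 37 C, with luminescence as endpoint.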
A short description of experiment [5]: qHTS assay to identify small molecule agonists of the retinoic acid receptor (RAR) signaling pathway (AID 1159553). Further: potency means the concentration at half of the fitted maximal effect. The following applies: C3RL4 RARE luciferase reporter, agonist, 6 h; activation: at 73.3 µM (top of the series). The procedure, abridged: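 C3RL4 cells carrying a RARE luciferase reporter were plated overnight at 37 C, then exposed to compounds in DMSO for 6 hr at 37 C and 5% CO2. Luminescence was read 30 min after luciferase reagent addition at room temperature.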

The target in experiment [6] is Luciferin 4-monooxygenase (Photinus pyralis) (UniProt P08659). Briefly: qHTS assay to identify small molecule inhibitors of firefly luciferase (AID 1224835). Further: nearly all actives have a fitted effect of over 25% in size. The essentials:
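Quantitative HTS format; KM concentrations of both substrates. Purified P. pyralis FLuc activity quantified from luminescence images.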

The nature of experiment [7]: qHTS assay to identify small molecule agonists of the constitutive androstane receptor (CAR) signaling pathway - cell viability counter screen (AID 1224836). Further: nearly all actives have a fitted effect of over 45% in size. The essentials:
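Double-stable HepG2 hepatoma cells (hCAR plus CYP2B6-2.2kb) are treated for 23 h at 37 C with test compounds in 15-point concentration series. PK11195 at 0.75 uM final is co-added. Cell viability is quantified by CellTiter-Fluor.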

Experiment [8] can be described thus: qHTS assay to identify small molecule antagonists of the constitutive androstane receptor (CAR) signaling pathway - cell viability counter screen (AID 1224837). Further: nearly all actives have a fitted effect of over 45% in size. Further: potency means the concentration at half of the fitted maximal effect. The essentials: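 HepG2 cells stably expressing hCAR and a CYP2B6-2.2kb reporter were plated and pre-incubated 4 hr at 37 C/5% CO2, then given compounds at 15 concentrations plus 50 nM CITCO (final). After 23 hr, viability was read by CellTiter-Fluor fluorescence.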

Experiment [9] addresses Nuclear receptor subfamily 1 group I member 3 (Homo sapiens) (UniProt Q14994). Description: qHTS assay to identify small molecule antagonists of the constitutive androstane receptor (CAR) signaling pathway (AID 1224838). Further: nearly all actives have a fitted effect of over 40% in size. The essentials:
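HepG2 cells stably co-transfected with hCAR and a CYP2B6-2.2kb luciferase reporter were seeded 4 h before compound addition at 15 concentrations. Cells were stimulated with 50 nM CITCO (final) for 24 h at 37 C; luciferase luminescence was then read.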

A short description of experiment [10]: qHTS assay to identify small molecule antagonists of the estrogen related receptor (ERR) signaling pathway from Tox21 library - cell viability counter screen (AID 1224834). Further: nearly all actives have a fitted effect of over 30% in size. The essentials: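 ERR reporter cells were plated 6 h before compound addition, then exposed to test compounds in DMSO for 17.5 h at 37 C. Viability was read as CellTiter-Fluor fluorescence after a 30-minute incubation at 37 C.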

Structures are written as SMILES. Inconclusive results are not listed. Unmarked numbers belong to inactive results. The source made the active and inactive calls. Unless noted, the call rests on the fitted dose curve; in most records, active means well fitted curve in the direction sought with a large enough effect in the repeat runs; inconclusive means weak or mixed curves; inactive means no such curve, though single readings can be large; an effect the other way counts as inactive or inconclusive.
On the % scale 0 is the no-effect control and ±100 the full control effect.

Sequence of Retinoic acid receptor RXR-alpha (Homo sapiens) (P19793 whole entry, looked up): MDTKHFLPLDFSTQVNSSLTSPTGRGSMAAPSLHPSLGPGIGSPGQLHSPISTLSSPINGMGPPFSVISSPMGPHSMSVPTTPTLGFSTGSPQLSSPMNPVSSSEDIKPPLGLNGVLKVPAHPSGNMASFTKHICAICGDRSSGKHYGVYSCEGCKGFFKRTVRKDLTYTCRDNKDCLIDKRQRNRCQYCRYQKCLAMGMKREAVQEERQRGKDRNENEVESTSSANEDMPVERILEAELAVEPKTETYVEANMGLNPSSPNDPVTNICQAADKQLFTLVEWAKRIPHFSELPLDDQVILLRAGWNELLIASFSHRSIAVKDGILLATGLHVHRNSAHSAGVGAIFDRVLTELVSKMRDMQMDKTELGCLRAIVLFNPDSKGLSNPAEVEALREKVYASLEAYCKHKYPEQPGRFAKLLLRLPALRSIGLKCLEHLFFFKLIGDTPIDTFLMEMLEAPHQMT
Sequence of Luciferin 4-monooxygenase (Photinus pyralis) (P08659 whole entry, looked up): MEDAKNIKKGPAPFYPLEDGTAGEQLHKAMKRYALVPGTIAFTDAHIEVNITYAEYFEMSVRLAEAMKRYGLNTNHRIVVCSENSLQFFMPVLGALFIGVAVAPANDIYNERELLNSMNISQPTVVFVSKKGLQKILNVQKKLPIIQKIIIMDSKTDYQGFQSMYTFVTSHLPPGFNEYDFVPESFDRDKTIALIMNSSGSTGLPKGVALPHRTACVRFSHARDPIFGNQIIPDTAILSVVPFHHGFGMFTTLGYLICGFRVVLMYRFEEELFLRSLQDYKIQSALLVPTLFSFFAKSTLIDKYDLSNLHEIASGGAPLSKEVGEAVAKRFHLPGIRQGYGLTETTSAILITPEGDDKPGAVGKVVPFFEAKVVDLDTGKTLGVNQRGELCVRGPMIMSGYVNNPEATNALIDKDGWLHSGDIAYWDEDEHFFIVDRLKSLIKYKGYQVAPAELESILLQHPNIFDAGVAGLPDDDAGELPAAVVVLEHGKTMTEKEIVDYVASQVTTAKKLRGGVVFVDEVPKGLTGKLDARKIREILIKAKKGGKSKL
Sequence of Nuclear receptor subfamily 1 group I member 3 (Homo sapiens) (Q14994 whole entry, looked up): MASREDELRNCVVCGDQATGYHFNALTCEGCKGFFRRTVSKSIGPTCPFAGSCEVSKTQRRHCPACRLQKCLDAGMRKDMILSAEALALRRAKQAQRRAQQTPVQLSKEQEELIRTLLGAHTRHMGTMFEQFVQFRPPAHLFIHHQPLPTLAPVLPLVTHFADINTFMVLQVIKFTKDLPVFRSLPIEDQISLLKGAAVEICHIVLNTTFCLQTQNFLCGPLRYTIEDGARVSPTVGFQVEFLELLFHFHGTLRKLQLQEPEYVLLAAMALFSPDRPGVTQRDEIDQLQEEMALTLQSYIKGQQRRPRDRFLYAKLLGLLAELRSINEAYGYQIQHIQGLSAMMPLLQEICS

On to `C[Si]1(C)N[Si](C)(C)N[Si](C)(C)N1`, for which the Potency entry in experiment [1], in experiment [4], in experiment [5], in experiment [6], in experiment [8] and in experiment [9] was “inactive” in each case. Further, the outcome in [2], in [3] and in experiment [7] was inactive.

As to `Nc1c(NC/C=C\COc2cc(CN3CCCCC3)ccn2)c(=O)c1=O`, in experiment [1], the activation is 10.6% [at 15.8 µM]. The figures for the activity change, negative = cytotoxicity in experiment [2] and in [3] were 0.401% [at 15.8 µM] and 3.28% [at 19 µM], respectively. In addition, the activity, negative = inhibition is -5.94% [at 19 µM] in experiment [4] and 4.07% [at 19 µM] in [9]. Moreover, the Potency result in experiment [5] was “inactive”. Also, the viability change, negative = cytotoxic in [10] was -12.4% [at 19 µM]. In addition, the activity change, negative = inhibition in [6] is 10.6% [at 23.6 µM].

For `O=C(O)C(=O)Nc1cccc(-c2nn[nH]n2)c1`, the Potency entry in experiment [1], in experiment [4], in experiment [5], in experiment [6] and in experiment [8] was “inactive” throughout. In addition, the compound was classed as inactive in experiment [2], in experiment [3] and in [7].

In the case of `CCCCC(CC)CNC(=O)CC(C)OC(=O)CCC(=O)O` (stereo not given), the Potency entry in experiment [1], in experiment [4], in experiment [10], in experiment [8] and in [9] was “inactive” each time. Besides, the compound was called inactive in experiment [2], in experiment [3] and in [7]. Also, the Potency in experiment [5] was 29.8 µM (active).

Turning to `CCc1nccnc1C`, the Potency result in experiment [1], in [4], in [5], in experiment [6] and in [8] was “inactive” in each case. For the same compound, the call in experiment [2], in experiment [3] and in experiment [7] was inactive.

Turning to `CC(C)C(=O)Nc1cccc(C(F)(F)F)c1`, the Potency entry in experiment [1], in experiment [4], in experiment [5], in experiment [10], in experiment [8] and in [9] was “inactive” throughout. Further, the compound was classed as inactive in experiment [2], in experiment [3] and in experiment [7].

Consider `CCC(C)(C)C1CCC(=O)CC1`, for which the Potency result in experiment [1], in experiment [4], in experiment [5], in experiment [6] and in experiment [8] was “inactive” throughout. Besides, the call in [2], in experiment [3] and in experiment [7] was inactive.

On to `CC(C)COC(=O)CC(C(=O)OCC(C)C)S(=O)(=O)O` (stereo not given), for which the Potency entry in experiment [1], in experiment [4], in [5], in [10], in experiment [6] and in experiment [8] was “inactive” throughout. In addition, the Potency result in experiment [9] is “inactive”. The call in experiment [3] and in experiment [7] was inactive.

Regarding `O=P(O)(O)OCC(O)CO` (stereo not given), the Potency entry in [1], in experiment [4], in experiment [5], in [10], in experiment [6] and in [8] was “inactive” in each case. The compound was called inactive in [3] and in [7].

In the case of `CC1(N)CCC(C(C)(C)N)CC1` (stereo not given), the Potency result in experiment [1], in [4], in experiment [5], in [10], in [6] and in experiment [8] was “inactive” throughout. The compound was classed as inactive in experiment [3] and in [7].

`C=C(C)C(=O)OC`: the Potency entry in experiment [1], in experiment [4], in [5], in experiment [8] and in [9] was “inactive” each time. Besides, the compound was classed as inactive in experiment [2], in [3] and in experiment [7].

Regarding `Cc1c(C(C)C)c(=O)n(-c2ccccc2)n1C`, the Potency entry in [1], in [4], in [5], in [10], in [6] and in experiment [8] was “inactive” throughout. For the same compound, the Potency result in experiment [9] is “inactive”. The call in [3] and in experiment [7] was inactive.

For `Cc1ccc(C(=O)C(=O)O)cc1C`, the Potency result in experiment [1], in experiment [4], in [5], in experiment [10], in experiment [6] and in experiment [8] was “inactive” throughout. Also, the outcome in experiment [3] and in experiment [7] was inactive.

`BrC/C=C/CBr`: in experiment [1], the activation is 4.67% [at 15.8 µM]. Further, the values for the activity change, negative = cytotoxicity in [3] and in experiment [8] were 3.13% [at 19 µM] and -2.33% [at 19 µM], respectively. In addition, the activity, negative = inhibition in experiment [4] is 22.9% [at 19 µM]. Also, the Potency result in [5] is “inactive”. The viability change, negative = cytotoxic in experiment [10] was 0.661% [at 19 µM]; in experiment [7], 0.935% [at 19 µM]. Further, the activity change, negative = inhibition in experiment [6] is 0.329% [at 23.6 µM].

For the compound `Cc1oc(=O)oc1CN1CCN(c2cc3c(cc2F)c(=O)c(C(=O)O)c2n3C(C)S2)CC1` (stereo not given), the Potency result in experiment [1], in experiment [4], in experiment [5], in [10], in [6] and in [8] was “inactive” in each case. Besides, the compound was called inactive in experiment [3] and in experiment [7].

Take `C=CCOCC(CO)(COCC=C)COCC=C`: the Potency entry in [1], in [4], in experiment [5], in [10], in experiment [6] and in experiment [8] was “inactive” in each case. Also, the Potency entry in experiment [9] is “inactive”. Also, the compound was called inactive in [3] and in experiment [7].

Regarding `O=S(=O)(O)SSS(=O)(=O)O`, the Potency entry in experiment [1], in experiment [4], in experiment [5], in [10], in experiment [8] and in experiment [9] was “inactive” in each case. The call in experiment [3] and in [7] was inactive.

With `Cc1nc2n(c(=O)c1CCN1CCC(C(=O)c3ccc(F)cc3)CC1)CCS2`, the Potency result in experiment [1], in experiment [4], in [5], in [10], in experiment [6] and in experiment [8] was “inactive” each time. Besides, the outcome in experiment [3] and in experiment [7] was inactive.

As to `CC(C)=CC(C)(C)C`, the Potency entry in [1], in experiment [4], in [5], in [10], in [6] and in [8] was “inactive” each time. Moreover, the result in experiment [3] and in [7] was inactive.

As to `CCN(Cc1cccc(S(=O)(=O)O)c1)c1ccccc1`, the Potency entry in experiment [1], in experiment [4], in experiment [5], in experiment [10], in [8] and in experiment [9] was “inactive” throughout. Moreover, the call in experiment [3] and in experiment [7] was inactive.

As to `c1ccccc1`, the Potency result in experiment [1], in [4], in experiment [5], in [10], in [6] and in experiment [8] was “inactive” in each case. Further, the compound was called inactive in experiment [3] and in experiment [7].

In the case of `CCCCCCCCCCCCC1CO1` (stereo not given), the Potency entry in [1], in [4], in [5], in [10], in experiment [6] and in experiment [8] was “inactive” each time. The Potency result in experiment [9] was “inactive”. For the same compound, the compound was classed as inactive in experiment [3] and in experiment [7].

Turning to `Cc1cccc(NC(=S)N(C)C)c1`, the Potency result in experiment [1], in [4], in [5] and in experiment [6] was “inactive” throughout. Further, the result in [3] and in experiment [7] was inactive. In addition, the Potency in [8] is 61.1 µM (active).
